Rows were chosen to be rich in hits. Some 7.9% of all compounds tested hit in one or more screens of this group.
HT1080 IDH1KD tx – toxicity to HT-1080 IDH1 knockdown cells (counter line); HT-1080 IDH1 knockdown viability, ATP luminescence, 48 h; Potency, µM (series often up to 46.1 µM), for inactives: at the highest dose activity, negative = toxicity, most hits filed as cytotoxic; 360,000 compounds, 2% hits;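 further: 0% = DMSO wells and -100% = cell-free medium wells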
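Assay cells: HT-1080 with IDH1 knockdown, 750 per well, RPMI/5% FBS. Exposure: 48 h at 37 °C following 2 h pre-incubation. Read: CellTiter-Glo luminescence; fitted concentration-response, curve class assigned.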
KB-3-1 tox – kills parental KB-3-1 adenocarcinoma cells; AID 1347075; 400,000 compounds, 1.4% hits; KB-3-1 viability, CellTiter-Glo ATP luminescence, 72 h; Potency, µM (titrated, usually from 46.1 µM), actives largely listed as cytotoxic; further: on the % scale 0 is the no-effect control and ±100 the full control effect; nearly all actives have a fitted effect of over 60% in size
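Parental KB-3-1 viability, qHTS format: 72 h compound exposure, 37 °C; CellTiter-Glo; media-only wells and DMSO plates as controls; concentration-effect fits on corrected data.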
KB-V1 cytotox – kills drug-selected multidrug resistant KB-V1 cells | KB-V1 MDR cells viability, CellTiter-Glo, 72 h | 400,000 compounds, 3.4% hits | Potency, µM (titrated, usually from 46.1 µM), hits mostly cytotoxic | AID 1347076; further: on the % scale 0 is the no-effect control and ±100 the full control effect; nearly all actives have a fitted effect of over 60% in size
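qHTS viability screen in drug-selected KB-V1 MDR cells: 72 h compound treatment at 37 degrees C, ATP luminescence end point.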
HT1080NT lethal – kills 2HG-producing HT-1080-NT fibrosarcoma cells; 360,000 compounds, 1.6% hits; HT-1080-NT fibrosarcoma viability, CellTiter-Glo ATP luminescence, 48 h; Potency, µM (doses to about 46.1 µM), for inactives: at the top dose activity, negative = less viability, most hits filed as cytotoxic;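 further: NT is the 2HG producing partner of a matched IDH1 knockdown line; 0% = DMSO-treated cells and -100% = media-only wells without cells; nearly all actives have a fitted effect of over 55% in size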
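A 48-hour cytotoxicity screen used HT-1080-NT cells plated 2 hours before compound delivery. ATP-based CellTiter-Glo luminescence measured viability, normalized to DMSO and no-cell controls.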
SW480 rereplic – DNA re-replication induction in SW480 cells. SW480 DNA re-replication, Hoechst DNA content imaging, 48 h. Potency, µM (highest dose often 46.1 µM), for inactives: at the highest dose re-replication activation, most hits filed as activators. 340,000 compounds, 1.8% hits; further: % of control where 0% means no effect; nearly all actives have a fitted effect of over 55% in size
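Image-based DNA-content assay: after two days of treatment, nuclei were labelled with the DNA dye Hoechst and imaged, and hits were compounds raising the count of nuclei showing high fluorescence intensity.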
MCF10A rerep – induces DNA re-replication in MCF 10a normal breast cells | MCF 10A DNA re-replication, Hoechst nuclear intensity, 48 h | Potency, µM (series often up to 46.1 µM), for inactives: at the top dose activity, positive = re-replication, hits mostly activators | 350,000 compounds, 2.9% hits; further: % of control where 0% means no effect; nearly all actives have a fitted effect of over 50% in size
* = called active by the depositor; i = inactive; ? = inconclusive; . = no result given; [ ] = remark or other dose. The call rests on the fitted dose curve; in most records, active means well fitted curve in the direction sought with a large enough effect; inconclusive means small, poorly fitted or top-dose-only effect, or another doubt; inactive means no such curve, though single readings can be large; an effect the other way counts as inactive or inconclusive. Potency means the concentration at half of the fitted maximal effect.

SMILES	HT1080 IDH1KD tx	KB-3-1 tox	KB-V1 cytotox	HT1080NT lethal	SW480 rereplic	MCF10A rerep
O=C(Cc1cccc(NC(=O)C2CCN(C(=O)C3CCCCC3)CC2)c1)Nc1cccc(C(=O)N2CCCCC2)c1	-1.7%	i	i	-2.8%	-6.0%	-0.4%
O=C(Cc1c(F)c(F)c(F)c(F)c1F)Nc1nc(-c2ccccc2)cs1	16.4µM*	?	?	?	-9.6%	18.4µM*
O=C(CN(c1ccc(Br)cc1)S(=O)(=O)c1ccc(Cl)c([N+](=O)[O-])c1)NCC1CCCO1 (stereo not given)	?	i	?	?	?	16.4µM*
Cc1cc(Cl)ccc1NC(=O)c1cccc(NC(=O)N2CCSc3ncccc32)c1	.	i	i	.	.	.
COc1cccc(NC(=O)c2ccccc2OCc2c(C)noc2C)c1	5.1%	i	?	7.2%	-7.7%	1.3%
CC(=O)c1cccc(NC(=O)c2cc3c(s2)-c2c(C)cccc2OC3)c1	.	i	i	.	.	.
CCOC(=O)C1=C(C)NC(=O)NC1c1ccc(N2CCC(c3ccccc3)=N2)cc1 (stereo not given)	0.6%	i	i	5.2%	23.1µM*	?
NC(c1ccccc1)c1csc(NC(=O)Nc2cccc(Cl)c2)n1 (stereo not given)	16.4µM*	i	i	20.6µM*	.	.
Clc1ccc(SCCCCn2ccnc2)cc1	-1.4%	i	i	-20.4%	4.1%	10.3µM*
COC(=O)[C@@]12C[C@@H](CC(=O)NCc3ccc(OC)c(OC)c3)C(=O)N(Cc3ccco3)C1=CCC(C)(C)C2	-12.6%	i	i	-17.8%	.	.
CC(=O)c1cccc(NC(=O)c2c(C)nn(-c3ccc(F)cc3)c2-n2cccc2)c1	.	i	?	.	.	.
CC(C)(C)C1CCc2c(sc(NC(=O)C3CCCO3)c2C(N)=O)C1 (stereo not given)	?	i	i	?	?	17.8µM*
Cc1ccc(-c2noc(CSc3nnc(Cc4ccccc4)n3-c3cccc(C)c3)n2)cc1	?	?	i	0.5%[9.24 µM]	18.3%	18.4µM*
c1nc(NCc2ccc3c(c2)OCO3)c2cc(-c3ccc4c(c3)OCCO4)ccc2n1	.	i	i	.	0.8%[9.22 µM]	9.2µM*
C/C(=N\NC(=O)c1cc(C2CC2)nc2ccccc12)c1ccc(O)cc1O	4.61µM*	?	i	?	1.46µM*	13.6%
COc1cccc(C(=O)N(Cc2ccccc2)Cc2cc3cc4c(cc3[nH]c2=O)OCCO4)c1	?	i	i	?	-0.9%	25.1%
COc1cc(NS(=O)(=O)c2ccc(NC(=S)NC(=O)c3ccc(F)c(F)c3)cc2)nc(OC)n1	8.8%	i	i	8.9%	-19.2%	3.0%
CN1CCC(N(C)C(=O)c2ccccc2Nc2ccc(SC(F)F)cc2)CC1	2.9%	i	i	2.4%	-4.5%	8.2µM*
O=C(Cn1c(=O)n(-c2cccc(Cl)c2)c(=O)c2sc3ccccc3c21)N1CCCC1	.	i	i	.	.	.
COc1ccc(CCNC(=O)C2CC(c3ccc(C(F)(F)F)cc3)=NO2)cc1 (stereo not given)	6.4%	i	i	11.4%	-8.2%	-5.6%
CC1(C)CC(=O)C(N=Nc2ccc3ncsc3c2)=C(O)C1	-0.4%	i	i	4.1%	-7.8%	2.9%
CC(C)NC1CCC(Nc2ccnc3cc(Cl)ccc23)CC1 (stereo not given)	?	?	i	-8.8%	?	13.4%
O=C(O)CCCc1ccc2c(c1)CCc1ccccc1-2	2.0%	2.91µM*	2.06µM*	3.7%	-4.1%	-4.9%
Cc1ccc(C)c(S(=O)(=O)N2CCN(C(=O)CCNS(=O)(=O)c3ccc(C)c(C)c3)CC2)c1	-25.1%	?	2.91µM*	-8.8%	0.9%	12.4%
COc1cccc(NC(=O)C(CCSC)NC(=O)C2CCC(C)CC2)c1 (stereo not given)	.	i	i	.	.	.
SMILES	HT1080 IDH1KD tx	KB-3-1 tox	KB-V1 cytotox	HT1080NT lethal	SW480 rereplic	MCF10A rerep
CN1CCN(S(=O)(=O)c2ccc(-c3ccc(Cl)cc3)cc2)CC1	9.1%	i	13µM*	12.4%	-6.5%	?
O=C(CN(c1ccc(Cl)cc1)S(=O)(=O)c1ccc(Cl)c([N+](=O)[O-])c1)NCCc1ccccc1	-2.8%	i	i	11.1%	-14.7%	3.66µM*
Cc1cccc(OCC(O)CN2CCc3ccccc3C2)c1 (stereo not given)	0.0%	i	i	1.2%	-4.6%	1.5%
Cc1onc(-c2ccccc2Cl)c1C(=O)Oc1cc(F)cc(F)c1	.	i	i	.	.	.
O=C(c1cccn1-c1nnc(N2CCCC2)s1)N1CCN(c2ccc(F)cc2)CC1	.	i	i	.	.	.
CCOC(=O)C1C(=O)C=C(/C=C/c2ccccc2)CC1c1ccc(Cl)cc1 (stereo not given)	-7.0%	i	16.4µM*	-3.8%	?	2.8%
O=C(NC1CCCCCCC1)C1CCN(c2nc3ccccc3o2)CC1	-29.8%	18.4µM*	2.31µM*	?	0.2%	-2.6%
COc1cccc(C(=O)NCC(=O)N2CCC3(CC2)NCCc2[nH]cnc23)c1	-2.9%	i	i	-2.1%	3.7%	1.4%
COc1cccc(N2CCN(c3ncnc4c3cnn4-c3ccc(C)cc3C)CC2)c1	?	10.3µM*	?	23.1µM*	5.4%	6.51µM*
Cc1ccc(NC(=O)Cn2cc(C(=O)c3ccco3)c3ccccc32)cc1C	.	i	?	.	.	.
COc1ccc(C2NC(=O)N(C)C3=C2C(=O)N(c2cccc(Cl)c2)C3)cc1 (stereo not given)	.	i	i	.	.	.
COc1ccccc1N1CCN(c2ncnc3c2oc2ccccc23)CC1	?	5.8µM*	6.51µM*	?	20.6µM*	3.26µM*
O=C(OCC(=O)N1CCc2ccccc21)c1ccc([N+](=O)[O-])o1	0.0%	i	i	-1.1%	-7.2%	5.3%
OC(CNCc1ccccc1)COCc1ccc(Cl)cc1 (stereo not given)	-15.6%	i	i	-27.5%	29.2%	-40.6%
O=C(/C=C/c1ccccc1)NC(=S)Nc1ccc(N2CCOCC2)cc1	?	i	i	7.94µM*	3.0%	1.5%
CC(C)(C)c1ccc(-c2nc(NCc3cccnc3)c3ccccc3n2)cc1	-16.9%	i	?	2.2%	9.0%	13µM*

Compound activity deposited in PubChem BioAssay by National Center for Advancing Translational Sciences (NCATS).
